{
  "source": "paper PMC4336329",
  "about": "(PLoS ONE, 2015)",
  "note": "In all, about 310,000 compounds went through this assay and about 14,000 (4.5%) showed an effect of 50% or more. The effect is printed as a negative number. Shown is part of a subset that was picked to be rich in strong results.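 Also: peak tail current of the secondary pulse compared with the same well before compound.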",
  "data": [
    {"molecular_target": "human ether-à-go-go-related gene (hERG) potassium channel (human, UniProt Q12809)", "sequence (Q12809 whole entry, looked up)": "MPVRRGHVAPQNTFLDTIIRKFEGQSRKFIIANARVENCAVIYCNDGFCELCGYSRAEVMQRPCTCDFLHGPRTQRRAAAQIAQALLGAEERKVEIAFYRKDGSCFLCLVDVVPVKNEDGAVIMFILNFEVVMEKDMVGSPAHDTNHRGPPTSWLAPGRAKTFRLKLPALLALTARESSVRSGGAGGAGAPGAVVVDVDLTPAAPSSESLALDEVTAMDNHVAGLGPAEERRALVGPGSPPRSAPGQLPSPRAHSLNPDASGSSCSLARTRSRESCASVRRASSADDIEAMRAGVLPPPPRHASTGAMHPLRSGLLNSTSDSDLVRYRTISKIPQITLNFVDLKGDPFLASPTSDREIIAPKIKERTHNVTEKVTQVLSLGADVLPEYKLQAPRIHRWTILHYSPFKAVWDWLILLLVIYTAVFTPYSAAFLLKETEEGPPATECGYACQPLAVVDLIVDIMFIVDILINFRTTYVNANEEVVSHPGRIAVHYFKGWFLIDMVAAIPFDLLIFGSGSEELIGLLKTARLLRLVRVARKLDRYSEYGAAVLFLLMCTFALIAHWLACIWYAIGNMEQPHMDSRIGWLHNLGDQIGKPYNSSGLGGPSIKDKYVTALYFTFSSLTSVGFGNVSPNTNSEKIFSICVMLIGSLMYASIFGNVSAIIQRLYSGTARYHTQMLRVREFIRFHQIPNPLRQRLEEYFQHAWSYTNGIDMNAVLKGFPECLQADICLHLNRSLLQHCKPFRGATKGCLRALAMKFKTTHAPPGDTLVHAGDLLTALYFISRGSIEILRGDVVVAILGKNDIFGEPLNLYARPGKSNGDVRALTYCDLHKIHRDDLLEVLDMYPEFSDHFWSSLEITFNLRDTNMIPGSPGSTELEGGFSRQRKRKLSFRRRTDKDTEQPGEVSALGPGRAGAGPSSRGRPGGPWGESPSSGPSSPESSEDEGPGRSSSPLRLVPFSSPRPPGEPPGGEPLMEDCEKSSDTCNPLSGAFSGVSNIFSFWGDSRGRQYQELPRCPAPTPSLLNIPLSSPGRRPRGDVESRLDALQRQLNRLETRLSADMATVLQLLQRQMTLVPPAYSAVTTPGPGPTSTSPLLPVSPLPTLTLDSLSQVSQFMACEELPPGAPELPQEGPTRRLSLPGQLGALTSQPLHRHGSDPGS", "test": "primary screen, population patch clamp on CHO cells stably expressing hERG; higher = less effect of the substance", "description": "Briefly, Chinese hamster ovary (CHO) cells stably expressing the hERG channel were dislodged from tissue culture flasks and dispensed into PPC plates. […] During the recording, background leak currents were estimated by a 100 ms step to -80 mV from an initial holding potential of -70 mV and subtracted from the subsequent current measurement. The campaign was conducted in two phases using slight differences in recording protocol. In the first phase, the initial voltage pulse used a 100 ms step to -30 mV from a holding potential of -70 mV, a 2 s conditioning step to +25 mV, and a 2 s test step to -30 mV. During the second phase of the screen, the potential during the conditioning step was raised to +45 mV. In both phases of the campaign, a secondary voltage pulse was applied using the same parameters as the second phase initial pulse. The initial and secondary pulses were applied in the absence of compound, and upon application of 1 μM and 10 μM test concentrations. […]", "units": {"hERG current change (%, negative = inhibition) at 10uM": "%"}, "values": [
      {"smiles": "CC(C)n1c(N2CCN(C(=O)Nc3ccc(Cl)cc3)CC2)nc2ccccc21", "hERG current change (%, negative = inhibition) at 10uM": -36.3},
      {"smiles": "CCC1CCCCN1CC(=O)c1c(C)[nH]c2ccc(OC)cc12", "note": "(centres unmarked)", "hERG current change (%, negative = inhibition) at 10uM": -20.6},
      {"smiles": "CC(C)CN(C(=O)c1ccc([N+](=O)[O-])s1)c1c(N)n(Cc2ccccc2)c(=O)[nH]c1=O", "hERG current change (%, negative = inhibition) at 10uM": 10.3},
      {"smiles": "CSc1nsc(SCC(=O)Nc2ccc(OC(C)=O)cc2)n1", "hERG current change (%, negative = inhibition) at 10uM": 4.1},
      {"smiles": "COc1ccc(NC(=O)CN(C)C(=O)c2cccc(S(=O)(=O)N3CCN(c4ccccc4)CC3)c2)cc1", "hERG current change (%, negative = inhibition) at 10uM": -3.62},
      {"smiles": "O=C(CSc1n[nH]c(-c2ccco2)n1)Nc1sc2c(c1C(=O)Nc1ccccc1)CCCC2", "hERG current change (%, negative = inhibition) at 10uM": -41},
      {"smiles": "COc1cc(NC(=O)C(=O)NCCN(C)C)c(OC)cc1Cl", "hERG current change (%, negative = inhibition) at 10uM": 8.41},
      {"smiles": "CC(C)CN(C(=O)CN(C)C(=O)Cc1ccccc1Cl)c1c(N)n(CC(C)C)c(=O)[nH]c1=O", "hERG current change (%, negative = inhibition) at 10uM": 20.7},
      {"smiles": "Nc1scn[n+]1Cc1cccc2cccnc12.[Br-]", "hERG current change (%, negative = inhibition) at 10uM": -11.1},
      {"smiles": "Clc1ccc2nc(C3CCN(Cc4nnnn4C4CCCCC4)CC3)[nH]c2c1", "hERG current change (%, negative = inhibition) at 10uM": -59.2},
      {"smiles": "CCCCn1c(CCCNC(=O)CC)nc2ccccc21", "hERG current change (%, negative = inhibition) at 10uM": -37.3},
      {"smiles": "CC(C)C(=O)Nc1nc2cc3c(cc2s1)OCCO3", "hERG current change (%, negative = inhibition) at 10uM": -4.59},
      {"smiles": "Cc1cnc(C(=O)Nc2ccc(N3CCN(C(=O)OC(C)(C)C)CC3)cc2)cn1", "hERG current change (%, negative = inhibition) at 10uM": 14.1},
      {"smiles": "CCC(C(=O)Nc1cc(C)nn1-c1nc(C)cc(C)n1)c1ccccc1", "note": "(centres unmarked)", "hERG current change (%, negative = inhibition) at 10uM": -67.7},
      {"smiles": "Cc1cc(OCCCC(=O)NCCN2C(=O)S/C(=C\\c3cccnc3)C2=O)ccc1Cl", "hERG current change (%, negative = inhibition) at 10uM": -6.35},
      {"smiles": "Cc1c(CCC(=O)O)c(=O)oc2cc(OCc3ccccc3F)ccc12", "hERG current change (%, negative = inhibition) at 10uM": 27.4},
      {"smiles": "Cc1ccc(C)c(CSc2ccc3nnc(-c4ccccn4)n3n2)c1", "hERG current change (%, negative = inhibition) at 10uM": -76.5},
      {"smiles": "O=[N+]([O-])c1ccc(N2CCN(C(=S)Nc3ccc(F)cc3)CC2)cc1", "hERG current change (%, negative = inhibition) at 10uM": -44.4},
      {"smiles": "CSCC[C@H](NC(=O)C(C)Oc1ccc(Cl)cc1)c1nc2ccccc2[nH]1", "note": "(some centres unmarked)", "hERG current change (%, negative = inhibition) at 10uM": -7.16},
      {"smiles": "Cn1cc(CN2CCCC(C(=O)c3cccs3)C2)c(-c2cccc(Cl)c2)n1", "note": "(centres unmarked)", "hERG current change (%, negative = inhibition) at 10uM": -39.2},
      {"smiles": "CC(=O)c1c(CSc2ccccc2)oc2ccc(O)c(CN(C)C)c12.Cl", "hERG current change (%, negative = inhibition) at 10uM": -70.8},
      {"smiles": "CCOc1ccc(NC(=O)CNC(=O)c2ccc(OC)c(OC)c2)cc1", "hERG current change (%, negative = inhibition) at 10uM": 0.00778},
      {"smiles": "Cc1nc2sc(C(c3ccccc3)N3CCN(C(=O)c4ccco4)CC3)c(O)n2n1", "note": "(centres unmarked)", "hERG current change (%, negative = inhibition) at 10uM": 8.97}
    ]}
  ]
}
